Assay [1] in a line: Primary qHTS for Huh7 cytotoxicity: counterscreen for inhibitors of MERS-S pseudotyped particle cell entry (AID 1479147).
Assay [2] can be described thus: Primary qHTS for Vero E6 cytotoxicity: counterscreen for inhibitors of SARS-S pseudo-typed particle cell entry (AID 1479150).
Assay [3] is described as follows: Confirmatory qHTS for VERO E6 Cytotoxicity Assay: Counterscreen for SARS-CoV-2 CPE Assay (AID 1508605). Also: series mostly up to about 20 µM; nearly all actives have a fitted effect of over 60% in size.

SMILES strings stand for the structures. Inconclusive results are not listed. Active and inactive are the calls of the source. Calls follow the shape of the full dose curve.

With `O=C(CCCN1CC=C(n2c(=O)[nH]c3ccccc32)CC1)c1ccc(F)cc1`, the Potency entry in assay [1] and in assay [2] was “inactive” each time.

Consider `CC(=O)O[C@]1(C(C)=O)CC[C@H]2[C@@H]3C=C(Cl)C4=CC(=O)CC[C@]4(C)[C@H]3CC[C@@]21C`, for which the Potency entry in assay [1] and in assay [2] was “inactive” in each case.

With `O=C(NCC1CN(c2ccc(N3CCOCC3=O)cc2)C(=O)O1)c1ccc(Cl)s1` (centres undefined), the Potency result in assay [1] and in assay [2] was “inactive” throughout.

In the case of `COc1cc(N)c(Cl)cc1C(=O)NC1CCN(Cc2ccccc2)CC1`, the Potency result in assay [1] and in assay [2] was “inactive” each time.

As to `CN(C)CCOc1ccccc1Cc1ccccc1`, the Potency result in assay [1] and in assay [2] was “inactive” throughout.

In the case of `CC(=O)c1ccc2c(c1)N(CCCN(C)C)c1ccccc1S2`, the Potency result in assay [1] and in assay [2] was “inactive” in each case.

With `Clc1ccc2c(c1)CCc1cccnc1C2=C1CCNCC1`, the Potency entry in assay [1], in assay [2] and in assay [3] was “inactive” throughout.

Turning to `NC(=NCCCCCCN=C(N)/N=C(\N)Nc1ccc(Cl)cc1)/N=C(\N)Nc1ccc(Cl)cc1`, the Potency result in assay [1] and in assay [2] was “inactive” in each case.

`CCCCCC(=O)O[C@]1(C(C)=O)CC[C@H]2[C@@H]3CCC4=CC(=O)CC[C@]4(C)[C@H]3CC[C@@]21C`: the Potency entry in assay [1] and in assay [2] was “inactive” throughout.

For the compound `COC(=O)C1=C(C)NC(C)=C(C(=O)OC(C)(C)CN(C)CCC(c2ccccc2)c2ccccc2)C1c1cccc([N+](=O)[O-])c1` (centres undefined), the Potency entry in assay [1] and in assay [2] was “inactive” each time.

On to `COCCOC(=O)C1=C(C)NC(C)=C(C(=O)OC/C=C/c2ccccc2)C1c1cccc([N+](=O)[O-])c1` (centres undefined), for which the Potency result in assay [1] and in assay [2] was “inactive” throughout.

As to `CN(C)CCCN1c2ccccc2Sc2ccccc21`, the Potency result in assay [1], in assay [2] and in assay [3] was “inactive” throughout.

With `CN1CCCCC1CCN1c2ccccc2Sc2ccc(S(C)=O)cc21` (centres undefined), the Potency entry in assay [1], in assay [2] and in assay [3] was “inactive” in each case.
